{"source": "PubChem BioAssay (NCATS)", "note": "Records with an inconclusive call do not appear. Activity calls are given as the source filed them. Calls come from the whole dose curve.", "data": [{"assay": "Validation screen for inhibitors of Lassa infection (AID 463096)", "details": "Lassa virus infection, cell-based; series mostly up to 46.1 µM", "values": [{"compound": "Cn1c(=O)c2[nH]cnc2n(C)c1=O", "outcome": "inactive"}, {"compound": "CCN(Cc1ccncc1)C(=O)C(CO)c1ccccc1", "note": "(configuration not stated)", "outcome": "inactive"}, {"compound": "CC(CCc1ccc(O)cc1)NCCc1ccc(O)c(O)c1", "note": "(configuration not stated)", "outcome": "inactive"}, {"compound": "CN1C(C(=O)Nc2ccccn2)=C(O)c2ccccc2S1(=O)=O", "outcome": "inactive"}, {"compound": "COC(=O)[C@@H]1[C@H]2C[C@H]3c4[nH]c5ccccc5c4CCN3C[C@@H]2CC[C@@H]1O", "outcome": "inactive"}, {"compound": "CN(C)CCOC(=O)COc1ccc(Cl)cc1", "outcome": "inactive"}, {"compound": "Nc1cc(=O)[nH]c(N)n1", "outcome": "inactive"}, {"compound": "C1COC(NC(C2CC2)C2CC2)=N1", "outcome": "inactive"}, {"compound": "Cc1nnc(SCC2=C(C(=O)O)N3C(=O)[C@@H](NC(=O)Cn4cnnn4)[C@H]3SC2)s1", "outcome": "inactive"}, {"compound": "CCN(CC)C(=O)c1ccc(O)c(OC)c1", "outcome": "inactive"}, {"compound": "Clc1cccc(Cl)c1NC1=NCCN1", "outcome": "inactive"}, {"compound": "CCOC(=O)C1=C(C)NC(C)=C(C(=O)OC)C1c1cccc([N+](=O)[O-])c1", "note": "(configuration not stated)", "outcome": "inactive"}, {"compound": "Cc1nc2c([nH]1)c(=O)n(C)c(=O)n2Cc1ccco1", "outcome": "inactive"}, {"compound": "CO[C@@]1(NC(=O)CSCC#N)C(=O)N2C(C(=O)O)=C(CSc3nnnn3C)CS[C@@H]21", "outcome": "inactive"}, {"compound": "CN1CCN(CC(=O)N2c3ccccc3C(=O)Nc3cccnc32)CC1", "outcome": "inactive"}, {"compound": "O=C1NCC2(CCN(CCc3ccccc3)CC2)O1", "outcome": "inactive"}, {"compound": "CCN(CC)CCNC(=O)c1cc(S(C)(=O)=O)ccc1OC", "outcome": "inactive"}, {"compound": "CNCC(O)c1ccc(O)c(O)c1", "note": "(configuration not stated)", "outcome": "inactive"}, {"compound": "N[C@@H](COP(=O)(O)O)C(=O)O", "outcome": "inactive"}, {"compound": "C=CC(N)CCC(=O)O", "note": "(configuration not stated)", "outcome": "inactive"}, {"compound": "CC(C)C(=O)c1c(C(C)C)nn2ccccc12", "outcome": "inactive"}, {"compound": "CC(=O)OC(C)C[N+](C)(C)C", "note": "(configuration not stated)", "outcome": "inactive"}, {"compound": "CC(=O)N1CCN(c2ccc(OC[C@H]3CO[C@](Cn4ccnc4)(c4ccc(Cl)cc4Cl)O3)cc2)CC1", "outcome": "inactive"}, {"compound": "CC(C)(C)NCC(O)c1cc(O)cc(O)c1", "note": "(configuration not stated)", "outcome": "inactive"}, {"compound": "CC(C)NCC(O)c1cc(O)cc(O)c1", "note": "(configuration not stated)", "outcome": "inactive"}, {"compound": "CC1COc2c(N3CCN(C)CC3)c(F)cc3c(=O)c(C(=O)O)cn1c23", "note": "(configuration not stated)", "outcome": "inactive"}, {"compound": "COc1cc(-c2ccc(=O)[nH]n2)ccc1OC(F)F", "outcome": "inactive"}, {"compound": "CCn1nc(C(=O)O)c(=O)c2cc3c(cc21)OCO3", "outcome": "inactive"}, {"compound": "Cc1nc2ccccn2c(=O)c1CCN1CCC(C(=O)c2ccc(F)cc2)CC1", "outcome": "inactive"}, {"compound": "FC(F)(F)c1ccccc1-n1ccnc1", "outcome": "inactive"}, {"compound": "CN(C)C(=O)Oc1ccc[n+](C)c1", "outcome": "inactive"}, {"compound": "CCCNC(C)C(=O)Nc1ccccc1C", "note": "(configuration not stated)", "outcome": "inactive"}, {"compound": "C[N+](C)(C)CCCCCC[N+](C)(C)C", "outcome": "inactive"}, {"compound": "NC(=O)c1cnccn1", "outcome": "inactive"}, {"compound": "CCO/C([O-])=N/c1c[n+](N2CCOCC2)no1", "outcome": "inactive"}, {"compound": "NCCCNCCSP(=O)(O)O", "outcome": "inactive"}, {"compound": "O=c1[nH]cnc2[nH]ncc12", "outcome": "inactive"}]}]}
